mHTT-CaM PPI inh = inhibitors of human mutant huntingtin-calmodulin interaction; hit rate 3.6% among 190,000; AID 1671202; AlphaScreen His-mHTT/GST-CaM binding, luminescence; P42858; inhibition, % at 15 µM;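 further: 0% = both proteins with DMSO and 100% = one protein alone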
Pf apPOL block = Pf-apPOL DNA polymerase inhibition; Recombinant Pf-apPOL, molecular beacon fluorescence, 1.5 h; inhibition, % at 10 µM; hit rate 0.25% among 210,000
Active calls of the source: *; . = no result given. Sampled rows, rich in hits. Any-hit rate of the full collection: about 3.5%. No stated cut-off is given here; in the data, active means inhibition above about 50%; inactive means the rest.

SMILES | mHTT-CaM PPI inh | Pf apPOL block
O=C1Nc2ccc(Br)cc2/C1=C/c1ccc([N+](=O)[O-])o1 | 71* | -7
COc1ccccc1C1CC(c2ccc(I)cc2)Nc2ncnn21 (stereo unspecified) | 41 | -8
CCNC(=O)N1CCCC1c1nc2cc(-c3ccc(N(C)C)cc3)ccc2o1 (stereo unspecified) | 84* | -3
Cc1cc(C)c(-c2cc(C(=O)N3CCCC(C(=O)NC(C)C)C3)no2)c(C)c1 (stereo unspecified) | 0 | -3
Cc1ccc(N2CCN(Cc3nc(C(=O)NC4CC4)co3)CC2)cc1 | 92* | 0
CC(C)(C)c1cc(CCC(=O)NNC(=O)c2ccco2)cc(C(C)(C)C)c1O | 7 | 1
Cc1cc(C)c(NC(=O)c2ccccc2Br)c(Cl)c1 | 0 | -3
Cc1ccc(Nc2c3c4c(cccc4n(C)c2=O)C(=O)c2ccccc2-3)cc1 | 36 | -2
CCOc1ccc(NC(=O)C(C)Sc2nnc(C(c3ccccc3)c3ccccc3)n2C)cc1 (stereo unspecified) | 12 | 82*
CCOC(=O)N1CCC2(CC1)N=C(c1cc(Cl)ccc1O)CC(c1ccccc1O)N2 (stereo unspecified) | 100* | -2
COc1ccccc1NC(=O)c1csc(-c2ccc(C)n2C)n1 | 7 | -2
CN1c2cc(C(=O)NCc3ccc(F)c(Cl)c3)ccc2C(=O)N2CCCCC21 (stereo unspecified) | 56* | -4
O=C(CSc1cn(Cc2ccccc2Cl)c2ccccc12)N1CCOCC1 | 36 | -6
Cc1ccc(CN2C(=O)/C(=C/C(=O)O)Sc3ccccc32)cc1 | 60* | 28
CCCCN(C)C(=O)CCS(=O)(=O)c1cc(Br)cc2c1N(C(=O)CC)CC2 | 2 | -5
CCCCN1CCN(C(=O)C2CCc3sc(C(=O)N4CCOCC4)cc3C2)CC1 (stereo unspecified) | 2 | 2
Cc1ccc(Cl)cc1N1CCN(C(=O)C2Oc3ccccc3NC2=O)CC1 (stereo unspecified) | 81* | 0
CC(=O)c1ccc(-c2ccc([C@H]3[C@@H]4C=CCC[C@@]4(C)C(=O)N3Cc3ccccc3)c(F)c2)cc1 | 14 | -6
COc1cccc(NC2=C(n3nnc4ccccc43)C(=O)c3ccccc3C2=O)c1 | 8 | -1
CCOc1ccc(CNC(=O)c2cc(NC(C)=O)cc3nc(C)ccc23)cc1 | 18 | 7
Cc1nc(SCc2c(F)cccc2Cl)nc(OC(=O)c2ccc(C(C)(C)C)cc2)c1C | . | -8
COc1ccccc1Oc1coc2cc(OC(=O)C(C)C)ccc2c1=O | 100* | -2
CCNC(=O)Nc1ccc(N2CCCN(Cc3ccc(F)c(F)c3)C2=O)cc1 | 17 | -4
O=C(Nc1ccc(F)cc1)C1CCCN(c2ncnc3c2nc2n3CCCCC2)C1 (stereo unspecified) | 5 | 1
CCCN(CCC)S(=O)(=O)c1ccc2c(c1)CC(C)N2C(=O)CC (stereo unspecified) | -3 | 10
SMILES | mHTT-CaM PPI inh | Pf apPOL block
COc1cccc(-c2nc(C3CCN(C(=O)c4ccc(OC)cc4OC)CC3)no2)c1 | 9 | -5
CC(C)=CC1C(CN)C1(C)C (stereo unspecified) | 96* | -5
CC(=O)c1ccc(NC(=O)c2sc3nc(C)c(Cl)c(C)c3c2N)cc1 | 8 | -4
O=C(CSc1n[nH]c(-c2ccccc2)n1)c1ccc(O)cc1O | 1 | 0
CCCCCCC/C=C\CCCCCCCCC(=O)O | . | 17
O=S1(=O)C[C@@H](N2CCN(c3ccccc3)CC2)[C@H](COCc2ccccc2)N1 | 3 | -4
NS(=O)(=O)c1ccc2c(c1)C1C=CCC1C(c1ccc(Cl)cc1Cl)N2 (stereo unspecified) | 79* | -2
O=C(COc1ccc(F)cc1)NCc1cc(-c2cccs2)on1 | -15 | -5
CN(C)Cc1c(O)ccc2c1OC(=Cc1cccc(Cl)c1)C2=O | 11 | 10
CC(C)c1cccc(N2C=C(C#N)S(=O)(=O)c3ccc(F)cc32)c1 | -6 | -4
COc1ccc(OC)c(NC(=O)c2c(NCc3cccc(F)c3)sc3c2CCC3)c1 | 73* | -16
N#Cc1cccc(-c2cn3c(n2)N(C(=O)c2ccccc2)CCC3)c1 | 8 | 0
COc1ccc(Oc2coc3cc(OCc4cccc(Cl)c4)ccc3c2=O)cc1 | 3 | 3
COc1cccc(CN2CCc3nc(Nc4ccc5c(c4)OCO5)ncc3C2)c1OC | 21 | 4
O=C1CSC(c2ccc(F)cc2)N1Cc1ccccc1 (stereo unspecified) | -5 | 0
CCOC(=O)c1cnc2nc(C)ccc2c1Nc1ccc(F)cc1F | 18 | -5
Cc1ccccc1CN1CCN(CC(=O)Nc2cccc(C(F)(F)F)c2)CC1 | 37 | 0
CCc1c(C)sc(NC(=O)C(C)Oc2ccc(Cl)cc2C)c1C(N)=O (stereo unspecified) | -4 | 0
